From PubChem
ERp5 inh: ERp5 (human) disulfide isomerase inhibition; inhibition, % at 9.99 µM; 0.05% of 350,000 active; Q15084; ERp5 insulin aggregation, absorbance 650 nm, 90 min;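 active = mean replicate inhibition above about 25%, with every replicate also reaching it, limit read from the data, passing the limit was not always enough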
PDI inh: PDI (human) enzyme inhibition | P07237 | PDI insulin aggregation turbidity, A650, 90 min | inhibition, % at 10 µM | 0.052% of 350,000 active;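 active = mean inhibition across replicates of 30% or more, whatever share of single replicates reach that level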
ERAP1 HTS inh: blocks human ERAP1 aminopeptidase activity. inhibition, % at 10.7 µM. AID 652197. 0.15% of 340,000 active. recombinant ERAP1, Leu-AMC fluorescence, 60 min;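 active = mean replicate inhibition of at least 30%, or all replicates individually reaching that 30% level; inactive = mean below 30% and not every replicate reaching it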;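 also: 0% = neutral control wells and 100% = L-leucinethiol positive control wells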
AF4-AF9 inh: inhibitors of human MLL-AF4/AF9 interaction. AlphaScreen, biotin-AF4 peptide binding to FLAG-AF9. 0.47% of 350,000 active. inhibition, % at 10 µM. P42568;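 active = every replicate reaching a set inhibition limit, whatever the replicate mean, cut at about 25% in these data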;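 also: 0% = plate neutral control median and 100% = total signal loss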
Target sequence (P42568 whole entry, looked up): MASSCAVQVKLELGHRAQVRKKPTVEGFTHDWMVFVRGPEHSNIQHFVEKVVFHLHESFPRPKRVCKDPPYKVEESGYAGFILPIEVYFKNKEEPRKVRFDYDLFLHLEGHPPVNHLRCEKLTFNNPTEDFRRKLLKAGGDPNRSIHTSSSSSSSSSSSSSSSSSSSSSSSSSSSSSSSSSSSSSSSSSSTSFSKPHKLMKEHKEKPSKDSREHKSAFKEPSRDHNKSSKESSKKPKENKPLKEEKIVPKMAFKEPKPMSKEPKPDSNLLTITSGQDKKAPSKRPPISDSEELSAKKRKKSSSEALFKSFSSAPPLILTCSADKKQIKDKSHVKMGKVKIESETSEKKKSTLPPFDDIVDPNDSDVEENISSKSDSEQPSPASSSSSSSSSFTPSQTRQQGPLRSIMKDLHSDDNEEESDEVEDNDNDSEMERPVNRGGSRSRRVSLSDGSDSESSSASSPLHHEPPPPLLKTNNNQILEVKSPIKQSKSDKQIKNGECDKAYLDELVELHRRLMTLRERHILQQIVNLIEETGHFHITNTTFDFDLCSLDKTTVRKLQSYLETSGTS
DENV2 CPE: protects cells from dengue virus 2 cytopathic effect | DENV2-infected cells, cytopathic effect rescue, plate reader | 1.7% of 350,000 active | AID 651640 | CPE inhibition, % at 9.99 µM; in the data active = CPE inhibition above about 20%, passing the limit was not always enough; tested in BHK-21 cells;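 also: 0% = median of neutral control wells and 100% = median of positive control wells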
* = called active by the depositor. A selection: hits, their analogues and other compounds. The true share with any hit is near 1.8%.

Screening O=C(O)C[C@H]1CC[C@@H](NC(=O)CCN2CCCCC2)[C@@H](CO)O1 returned ERp5 inh -2.6, ERAP1 HTS inh -1.5, AF4-AF9 inh -3.9 and DENV2 CPE -2.5.
For COc1ccc(CN2C[C@@H](C)[C@@H](OC)CN(C)C(=O)c3cc(NC(=O)c4nc5ccccc5s4)ccc3OC[C@H]2C)cc1 the results were ERp5 inh -3.8, ERAP1 HTS inh 0.2, AF4-AF9 inh 4.3 and DENV2 CPE -0.5.
For C[C@H]1CCCCO[C@H](CN(C)S(=O)(=O)c2cccs2)[C@@H](C)CN([C@@H](C)CO)C(=O)c2cc(NC(=O)c3ccccc3)ccc2O1 the results were DENV2 CPE 35.8*.
Screening CCCC(=O)N1CC2(C1)CN(C(=O)C1CCOCC1)[C@H](CO)c1[nH]c3cc(OC)ccc3c12 returned ERp5 inh -4.0, ERAP1 HTS inh -0.9, AF4-AF9 inh -3.9 and DENV2 CPE 6.3.
Screening Cc1ccccc1S(=O)(=O)N1C[C@@H](O)COC[C@H]2O[C@H](CC(=O)N3CCC(Cc4ccccc4)CC3)CC[C@@H]21 returned ERp5 inh -3.7, ERAP1 HTS inh 1.0, AF4-AF9 inh 5.5 and DENV2 CPE 67.7*.
Screening C[C@@H]1CCCCO[C@@H](CN(C)C(=O)Nc2ccc(C(F)(F)F)cc2)[C@H](C)CN([C@@H](C)CO)C(=O)c2cc(NC(=O)NC3CCCCC3)ccc2O1 returned ERp5 inh 0.7, ERAP1 HTS inh -0.4, AF4-AF9 inh -4.2 and DENV2 CPE 8.5.
O=C(C[C@H]1C[C@@H]2c3cc(NC(=O)Nc4ccccc4F)ccc3O[C@@H]2[C@@H](CO)O1)NCc1ccc(Oc2ccccc2)cc1 was read as ERp5 inh 1.0, ERAP1 HTS inh 2.9, AF4-AF9 inh -2.0 and DENV2 CPE -8.3.
`O=C(c1ccc(CNc2c(N3CCCC3)c(=O)c2=O)cc1)N1CCN(C2CCCCC2)CC1` gave ERp5 inh 1.4, PDI inh -9.3, ERAP1 HTS inh -0.3, AF4-AF9 inh -2.9 and DENV2 CPE 78.5*.
Screening Cc1ccc(S(=O)(=O)N(C)C[C@@H]2Oc3ccc(NC(=O)Cn4cnnn4)cc3CC(=O)N([C@H](C)CO)C[C@@H]2C)cc1 returned ERp5 inh -21.8, ERAP1 HTS inh 1.7, AF4-AF9 inh 1.9 and DENV2 CPE 30.8*.
For CC(C)n1cc(/C=C/c2cc[n+](C)cc2)c2ccccc21 the results were ERp5 inh -2.0, PDI inh 4.0, ERAP1 HTS inh 23.8, AF4-AF9 inh -7.8 and DENV2 CPE -2.4.
O=S(=O)(c1ccc2c(c1)OCCO2)N1CCCN(S(=O)(=O)c2c(F)cccc2F)CC1 was read as ERp5 inh -2.1, PDI inh 0.7, ERAP1 HTS inh -0.9, AF4-AF9 inh -5.7 and DENV2 CPE 89.7*.
`CC1=NN(c2ccccc2)C(=O)C1/C=C1/NC(=S)NC1=O` (configuration not stated) gave ERp5 inh 0.1, PDI inh -2.6, ERAP1 HTS inh 4.3, AF4-AF9 inh 2.0 and DENV2 CPE -0.4.
For CCN1C(=O)[C@H]2[C@@H](c3ccc(OC)cc3)N3C(=O)CN(Cc4ccccc4)C(=O)[C@@]3(Cc3ccccc3)[C@H]2C1=O the results were ERp5 inh -5.1, PDI inh -10.9, ERAP1 HTS inh 0.7 and AF4-AF9 inh -16.1.
Screening O=C(Cc1ccccn1)N[C@@H]1C=C[C@H](CC(=O)N2CCCCC2)O[C@H]1CO returned ERp5 inh -2.6, ERAP1 HTS inh -0.8, AF4-AF9 inh -2.3 and DENV2 CPE -4.9.
Screening COc1ccc2c3c([nH]c2c1)[C@H](CO)N(C(=O)c1cccc(F)c1)CC31CN(C(C)=O)C1 returned ERp5 inh 6.2, ERAP1 HTS inh -0.9, AF4-AF9 inh 2.5 and DENV2 CPE 10.5.
Screening COCC(=O)Nc1ccc2c(c1)OC[C@H](C)N(Cc1ccccc1OC)C[C@H](C)[C@@H](OC)CN(C)C2=O returned ERAP1 HTS inh -2.1, AF4-AF9 inh -0.5 and DENV2 CPE 21.6*.
CCOc1ncccc1C(=O)OCC(=O)NCc1ccc(C(=O)OC)cc1 was read as ERp5 inh 4.6, PDI inh 12.1, ERAP1 HTS inh 0.2, AF4-AF9 inh -2.0 and DENV2 CPE 67.3*.
